Many of the other results were omitted from the sample, so hits are more common in it than they were.
HIV RNase H inh-1 = HIV-1 RT RNase H inhibitors, primary screen, biochemical, fluorescence; inhibition, % at 10 µM; 1.9% of 65,000 active; RT-RNase H RNA/DNA duplex cleavage; AID 565, 2006; in the data active means inhibition above about 50%
RmlCD inh mix = RmlC and RmlD coupled enzyme inhibitors, primary screen, biochemical, 384-well, compound mixtures, retest; RmlC/RmlD coupled enzyme inhibition, 384-well mixture HTS; inhibition, % at 5.5 µM; 0.39% of 110,000 active; in the data active means inhibition above about 30%, passing the limit was not always enough; inconclusive means no clear call, values can overlap the other calls
HIV RNase H inh-2 = HIV-1 RT RNase H inhibitors, retest, confirmation, biochemical; shares compounds with HIV RNase H inh-1; Recombinant RT RNase H, fluorescent RNA/DNA duplex cleavage; inhibition, % at 10 µM; 39% of 1,000 active; in the data active means inhibition above about 48%; inconclusive means no clear call, values can overlap the other calls
Active calls of the source: *.

For COCc1[nH]nc2c1C(c1sccc1C)C(C#N)=C(N)O2 (configuration not stated) the results were HIV RNase H inh-1 -17.
`Cc1cc(NC(=O)CN2CCc3ccccc3C2)nc2c1c(=O)oc1ccccc12` gave HIV RNase H inh-1 58* and HIV RNase H inh-2 48.
Screening O=C(c1nc(-c2ccccc2)n(-c2ccccc2)n1)N1CCCCCC1 returned HIV RNase H inh-1 -5 and RmlCD inh mix -23.
For O=C(CSc1nc2c([nH]c3ccccc32)c(=O)n1-c1cccc(Cl)c1)N1CCOCC1 the results were HIV RNase H inh-1 78*, RmlCD inh mix 9 and HIV RNase H inh-2 67*.
Screening COc1ccc(C2c3c(oc4ccccc4c3=O)C(=O)N2c2ccc(C)cn2)cc1OC (configuration not stated) returned HIV RNase H inh-1 -10 and RmlCD inh mix 5.
COC(=O)c1c(C)nn(-c2ccccc2)c1-n1cccc1 was read as RmlCD inh mix -14.
For CCCc1cc2c(cc1NC(=O)c1ccccc1Cl)OCO2 the results were RmlCD inh mix 4.
`O=C(Cn1cc(C(=O)C2CC2)c2ccccc21)NCC1CCCO1` (configuration not stated) gave HIV RNase H inh-1 -7 and RmlCD inh mix 13.
O=C(CSc1nnc(CNc2ccc(F)cc2)o1)N1CCN(C(=O)c2ccco2)CC1 was read as HIV RNase H inh-1 -12 and RmlCD inh mix -10.
Screening Cc1ccc(-c2nc3s/c(=C\c4ccco4)c(=O)n3n2)cc1 returned HIV RNase H inh-1 -15 and RmlCD inh mix 0.
Screening Cn1cccc1-c1nc2ccc(NC(=O)c3cccs3)cc2[nH]1 returned HIV RNase H inh-1 0 and RmlCD inh mix -6.
Screening Cc1sc(-n2c(C)cc(/C=N/n3cnnc3)c2C)c(C#N)c1C returned HIV RNase H inh-1 78*, RmlCD inh mix 1 and HIV RNase H inh-2 69*.
For Cc1ccc(Cn2c(SCC(C)C)nc3c2c(=O)[nH]c(=O)n3C)cc1 the results were HIV RNase H inh-1 87*, RmlCD inh mix -5 and HIV RNase H inh-2 58*.
`CCCNc1cc(C)c(C#N)c2nc3ccccc3n12` gave RmlCD inh mix 55.
Screening CCCc1cc(C(=O)Nc2ccc(F)cc2F)no1 returned RmlCD inh mix -14.
Screening CCOC(=O)Nc1nnc(CCc2ccccc2)s1 returned HIV RNase H inh-1 1 and RmlCD inh mix 5.
S=c1nc(C2CC2)[nH]c2ccccc12 was read as HIV RNase H inh-1 84*, RmlCD inh mix -9 and HIV RNase H inh-2 69*.
Screening Cc1nnc(-c2cnn(-c3ccccc3)c2N)n1Cc1ccc(F)cc1 returned RmlCD inh mix -5.
For Cc1nc(NC(=O)/C=C/c2ccccc2)sc1C(=O)Nc1ccc(Cl)cc1 the results were RmlCD inh mix -15.
`CCOC(=O)Cn1ccc(O)c(Cc2ccc(Cl)cc2Cl)c1=O` gave RmlCD inh mix 0.
For CCOc1ccc(-c2nnc3ccc(SCC(=O)N4CCN(c5ccccc5)CC4)nn23)cc1 the results were HIV RNase H inh-1 -25.
Screening COc1cccc(/C=N/NC(=O)CC2C(=O)NN=C2C)c1OC (configuration not stated) returned RmlCD inh mix 0.
O=C(c1ccco1)N1CCN(C(=O)c2snc3ccc(Cl)cc23)CC1 was read as HIV RNase H inh-1 86*, RmlCD inh mix 8 and HIV RNase H inh-2 -3.
`COc1ccc(-c2csc(NC(=O)CCn3cnc4ccccc4c3=O)n2)cc1OC` gave RmlCD inh mix -13.
For O=C(Nc1ccc2c(c1)nc1n2CCSC1)c1ccccc1 the results were HIV RNase H inh-1 -3 and RmlCD inh mix 1.
For COc1ccc2c(c1)[nH]c1c(=O)n(CCCN3CCOCC3)cnc12 the results were RmlCD inh mix -12.
O=C(c1ccco1)N1CCN(C(=O)c2cc(-c3ccncc3)nc3ccc(Br)cc23)CC1 was read as HIV RNase H inh-1 7 and RmlCD inh mix 7.
Screening O=c1c2[nH]c3ccccc3c2ncn1CCN1CCOCC1 returned HIV RNase H inh-1 1 and RmlCD inh mix 22.
CCOC(=O)c1sc(NC(=O)CSc2nnc3c4ccccc4n(CC)c3n2)nc1C was read as HIV RNase H inh-1 74* and HIV RNase H inh-2 42.
Screening CCCCCCNC(=O)c1ccc(Br)o1 returned RmlCD inh mix 12.
Screening Cc1ccc(N(CC(=O)Nc2cccc(C)c2)S(=O)(=O)c2cccc3nonc23)cc1 returned HIV RNase H inh-1 67*, RmlCD inh mix 10 and HIV RNase H inh-2 -3.
S=C(c1ccc(Cl)cc1)N1CCOCC1 was read as HIV RNase H inh-1 90*, RmlCD inh mix 3 and HIV RNase H inh-2 58*.
For Cc1c(C(=O)OC2CCCCC2)sc2nc[nH]c(=O)c12 the results were HIV RNase H inh-1 -29 and RmlCD inh mix 4.
Screening CCCn1c2c(c(O)c(C(=O)Nc3ncccc3C)c1=O)CCCC2 returned HIV RNase H inh-1 -10 and RmlCD inh mix 1.
COc1ccc(CCn2c(=N)c(C(=O)N3CCN(C)CC3)cc3c(=O)n4ccccc4nc32)cc1 was read as HIV RNase H inh-1 -5 and RmlCD inh mix 21.
For CCC(c1nnnn1Cc1ccc(OC)cc1)N(CCCO)Cc1cc2cc3c(cc2[nH]c1=O)OCO3 (configuration not stated) the results were RmlCD inh mix -2.
Screening COC(=O)c1ccccc1NC(=O)CN1C(=O)C2CCCN2c2ncc(Cl)cc21 (configuration not stated) returned HIV RNase H inh-1 60*, RmlCD inh mix -7 and HIV RNase H inh-2 inconclusive.
`N#CC1=C2SCC(O)(c3ccccc3)N2C(=O)CC1c1ccccc1` (configuration not stated) gave HIV RNase H inh-1 -12 and RmlCD inh mix -15.
For Cc1cccc(NC(=O)Cn2c(C)c(C#N)c3ccccc32)c1C the results were HIV RNase H inh-1 72*, RmlCD inh mix 9 and HIV RNase H inh-2 63*.
Screening c1c2c(cc3sc(N4CCOCC4)nc13)OCO2 returned HIV RNase H inh-1 72*, RmlCD inh mix -26 and HIV RNase H inh-2 62*.
Cc1c(CC(=O)O)c(=O)oc2cc(OCc3nn[nH]n3)ccc12 was read as RmlCD inh mix 29.
Screening O=C(NC1CCCCCC1)c1ccc2c(=O)n3c(nc2c1)CCCCC3 returned RmlCD inh mix 1.
Cc1cccc(-c2nc(CN3CCCC(C(=O)NC4CCCCCC4)C3)c(C)o2)c1 (configuration not stated) was read as HIV RNase H inh-1 6 and RmlCD inh mix 3.
Screening CCOc1ccc(N(CC(=O)Nc2ccc3c(c2)OCCO3)S(=O)(=O)c2c(C)noc2C)cc1 returned HIV RNase H inh-1 56*, RmlCD inh mix -12 and HIV RNase H inh-2 12.
For COc1ccc(OC)c(S(=O)(=O)Nc2ccc(O)c(Sc3ncn[nH]3)c2)c1 the results were HIV RNase H inh-1 94*, RmlCD inh mix 5 and HIV RNase H inh-2 60*.
